Test results taken from PubChem BioAssay AID1159580 (chemical genetic matrix, 2015).
“And” between values parts separate entries of the source, which are not always exact repeats. Equal values may be shown once. The whole screen tested about 5,500 compounds, of which about 2,000 (36%) were called active. About 18% were inconclusive and are not listed. No stated cut-off is given here; in the data, active means normalized growth mostly below about 0.91 (no sharp cut-off); inconclusive means no clear call, values can overlap the other calls; inactive means mostly above about 0.92. Some of the results follow.

Experiment: chemical genetic growth profiling, strain panel (AID 1159580);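 further: tested at 20 µM; growth read once vehicle control cultures reached saturation at 30 °C; 1 = growth at the plate median or of vehicle wells; lower values mean less growth of the strain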
Details: growth OD

Measured: normalized growth

O=S(=O)(N/N=C\c1ccc(Cl)cc1)c1ccc(-c2ccccn2)s1
active: S. cerevisiae deletion strains, locus YKL190W, strain CNB1, hits give low values 0.924 | S. cerevisiae deletion strains, locus YLR039C, strain RIC1, hits give low values 0.465 | S. cerevisiae deletion strains, locus YLR262C, strain YPT6, hits give low values 0.427 | S. cerevisiae deletion strains, locus YNL298W, strain CLA4 (second series), hits give low values 0.826 | S. cerevisiae deletion strains, locus YNR030W, strain Alg12, hits give low values 0.856 | S. cerevisiae strains, strain wild type, hits give low values 0.897
inactive: S. cerevisiae deletion strains, locus YAL013W, strain DEP1, hits give low values 0.973 | S. cerevisiae deletion strains, locus YAR019C, strain CDC15, hits give low values 0.993 | S. cerevisiae deletion strains, locus YBL105C, strain PKC1, hits give low values 0.981 | S. cerevisiae deletion strains, locus YBR135W, strain CKS1, hits give low values 0.98 | S. cerevisiae deletion strains, locus YBR136W, strain MEC1, hits give low values 0.982 | S. cerevisiae deletion strains, locus YBR160W, strain CDC28, hits give low values 0.969 | S. cerevisiae deletion strains, locus YBR229C, strain ROT2, hits give low values 0.994 | S. cerevisiae deletion strains, locus YDL017W, strain CDC7, hits give low values 0.978 | S. cerevisiae deletion strains, locus YDL028C, strain MPS1, hits give low values 0.969 | S. cerevisiae deletion strains, locus YDL101C, strain DUN1, hits give low values 0.979 and 0.977 | S. cerevisiae deletion strains, locus YDL108W, strain KIN28, hits give low values 0.976 | S. cerevisiae deletion strains, locus YDL132W, strain cdc53, hits give low values 0.975 | S. cerevisiae deletion strains, locus YDL134C, strain PPH21, hits give low values 0.931 | S. cerevisiae deletion strains, locus YDL214C, strain PRR2, hits give low values 0.98 | S. cerevisiae deletion strains, locus YDR052C, strain DBF4, hits give low values 0.97 | S. cerevisiae deletion strains, locus YDR054C, strain cdc34, hits give low values 0.979 | S. cerevisiae deletion strains, locus YDR150W, strain NUM1, hits give low values 0.976 | S. cerevisiae deletion strains, locus YDR226W, strain ADK1, hits give low values 0.988 | S. cerevisiae deletion strains, locus YDR477W, strain SNF1, hits give low values 0.958 | S. cerevisiae deletion strains, locus YEL061C, strain CIN8, hits give low values 0.935 | S. cerevisiae deletion strains, locus YER123W, strain YCK3, hits give low values 0.96 | S. cerevisiae deletion strains, locus YER133W, strain GLC7, hits give low values 0.99 | S. cerevisiae deletion strains, locus YFL009W, strain cdc4, hits give low values 0.974 | S. cerevisiae deletion strains, locus YFL029C, strain CAK1, hits give low values 0.994 | S. cerevisiae deletion strains, locus YFR003C, strain YPI1, hits give low values 0.976 | S. cerevisiae deletion strains, locus YFR019W, strain FAB1, hits give low values 0.976 | S. cerevisiae deletion strains, locus YFR028C, strain CDC14, hits give low values 0.973 | S. cerevisiae deletion strains, locus YGR040W, strain KSS1, hits give low values 0.96 | S. cerevisiae deletion strains, locus YGR052W, strain FMP48, hits give low values 0.947 | S. cerevisiae deletion strains, locus YGR078C, strain PAC10, hits give low values 0.975 | S. cerevisiae deletion strains, locus YGR092W, strain DBF2, hits give low values 0.942 | S. cerevisiae deletion strains, locus YHR030C, strain SLT2, hits give low values 0.797 and 1.04 | S. cerevisiae deletion strains, locus YHR079C, strain IRE1, hits give low values 1.07 | S. cerevisiae deletion strains, locus YHR082C, strain KSP1, hits give low values 1.02 | S. cerevisiae deletion strains, locus YHR087W, strain rtc3, hits give low values 0.998 | S. cerevisiae deletion strains, locus YHR205W, strain SCH9, hits give low values 0.983 | S. cerevisiae deletion strains, locus YIL147C, strain SLN1, hits give low values 0.975 | S. cerevisiae deletion strains, locus YJL095W, strain BCK1, hits give low values 0.961 | S. cerevisiae deletion strains, locus YJL128C, strain PBS2, hits give low values 0.946 | S. cerevisiae deletion strains, locus YJL157C, strain FAR1, hits give low values 0.98 | S. cerevisiae deletion strains, locus YJL187C, strain SWE1, hits give low values 1.02 | S. cerevisiae deletion strains, locus YJR016C, strain ILV3, hits give low values 0.976 | S. cerevisiae deletion strains, locus YJR043C, strain POL32, hits give low values 0.947 | S. cerevisiae deletion strains, locus YJR066W, strain TOR1 (second series), hits give low values 0.996 | S. cerevisiae deletion strains, locus YJR066W, strain TOR1, hits give low values 1.05 | S. cerevisiae deletion strains, locus YJR075W, strain HOC1, hits give low values 0.988 | S. cerevisiae deletion strains, locus YKL048C, strain ELM1, hits give low values 0.959 | S. cerevisiae deletion strains, locus YKL067W, strain YNK1, hits give low values 0.976 | S. cerevisiae deletion strains, locus YKL101W, strain HSL1, hits give low values 0.949 | S. cerevisiae deletion strains, locus YKL193C, strain SDS22, hits give low values 0.977 | S. cerevisiae deletion strains, locus YKL203C, strain TOR2, hits give low values 1.04 | S. cerevisiae deletion strains, locus YLR058C, strain SHM2 (second series), hits give low values 0.996 | S. cerevisiae deletion strains, locus YLR085C, strain ARP6, hits give low values 0.912 | S. cerevisiae deletion strains, locus YLR113W, strain HOG1, hits give low values 0.888 | S. cerevisiae deletion strains, locus YLR133W, strain CKI1, hits give low values 0.967 | S. cerevisiae deletion strains, locus YLR403W, strain SFP1, hits give low values 0.95 | S. cerevisiae deletion strains, locus YML070W, strain DAK1, hits give low values 0.938 | S. cerevisiae deletion strains, locus YML094W, strain GIM5, hits give low values 0.95 | S. cerevisiae deletion strains, locus YMR001C, strain CDC5, hits give low values 0.99 | S. cerevisiae deletion strains, locus YMR205C, strain PFK2 (second series), hits give low values 0.969 | S. cerevisiae deletion strains, locus YMR219W, strain ESC1, hits give low values 0.998 | S. cerevisiae deletion strains, locus YMR263W, strain SAP30, hits give low values 0.976 | S. cerevisiae deletion strains, locus YMR277W, strain FCP1, hits give low values 0.978 | S. cerevisiae deletion strains, locus YMR307W, strain GAS1, hits give low values 0.712 | S. cerevisiae deletion strains, locus YNL006W, strain LST8, hits give low values 0.994 | S. cerevisiae deletion strains, locus YNL020C, strain ARK1, hits give low values 0.953 | S. cerevisiae deletion strains, locus YNL128W, strain TEP1, hits give low values 0.975 | S. cerevisiae deletion strains, locus YNL153C, strain GIM3, hits give low values 0.976 | S. cerevisiae deletion strains, locus YNL161W, strain CBK1, hits give low values 0.986 | S. cerevisiae deletion strains, locus YNL183C, strain NPR1, hits give low values 0.967 | S. cerevisiae deletion strains, locus YNL207W, strain RIO2, hits give low values 0.977 | S. cerevisiae deletion strains, locus YNL222W, strain SSU72, hits give low values 0.978 | S. cerevisiae deletion strains, locus YNL307C, strain MCK1 (second series), hits give low values 0.969 | S. cerevisiae deletion strains, locus YNL322C, strain KRE1, hits give low values 1 | S. cerevisiae deletion strains, locus YOL006C, strain TOP1, hits give low values 0.838 | S. cerevisiae deletion strains, locus YOL078W, strain AVO1, hits give low values 0.963 | S. cerevisiae deletion strains, locus YOL136C, strain PFK27, hits give low values 0.94 | S. cerevisiae deletion strains, locus YOR061W, strain CKA2, hits give low values 0.966 | S. cerevisiae deletion strains, locus YOR119C, strain RIO1, hits give low values 1.01 | S. cerevisiae deletion strains, locus YOR231W, strain MKK1, hits give low values 0.945 | S. cerevisiae deletion strains, locus YOR329C, strain SCD5, hits give low values 0.984 | S. cerevisiae deletion strains, locus YPL031C, strain PHO85, hits give low values 0.969 | S. cerevisiae deletion strains, locus YPL055C, strain LGE1, hits give low values 1.1 | S. cerevisiae deletion strains, locus YPL153C, strain RAD53, hits give low values 0.963 | S. cerevisiae deletion strains, locus YPL204W, strain HRR25, hits give low values 0.951 | S. cerevisiae deletion strains, locus YPL209C, strain IPL1, hits give low values 0.974 | S. cerevisiae deletion strains, locus YPL241C, strain CIN2, hits give low values 0.894 | S. cerevisiae deletion strains, locus YPL256C, strain CLN2, hits give low values 1.03 | S. cerevisiae deletion strains, locus YPR025C, strain CCL1, hits give low values 0.982 | S. cerevisiae deletion strains, locus YPR106W, strain ISR1, hits give low values 0.986 | S. cerevisiae deletion strains, locus YPR111W, strain DBF20, hits give low values 0.967 | S. cerevisiae deletion strains, locus YPR135W, strain CTF4, hits give low values 0.711 | S. cerevisiae deletion strains, strain NNK1, hits give low values 0.996 | S. cerevisiae deletion strains, strain TSCII, hits give low values 0.984
